We go through 39 molecules from PubChem BioAssay (NCATS).

Records with an inconclusive call do not appear. Calls of active or inactive are those of the source. Calls come from the whole dose curve; as a rule, active = well fitted inhibition curve with a large enough effect; inconclusive = small, poorly fitted or top-dose-only effect; inactive = flat fitted curve, though single readings scatter.
% is set by controls: 0 for no effect and ±100 for the full control effect.

Sequence of Calcium and integrin-binding protein 1 (Homo sapiens) (Q99828 whole entry, looked up): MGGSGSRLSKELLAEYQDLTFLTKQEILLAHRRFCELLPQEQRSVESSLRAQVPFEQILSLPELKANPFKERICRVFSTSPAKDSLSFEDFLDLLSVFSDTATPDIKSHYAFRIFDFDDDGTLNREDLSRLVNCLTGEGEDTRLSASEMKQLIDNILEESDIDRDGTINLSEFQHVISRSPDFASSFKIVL

The test has as its target Calcium and integrin-binding protein 1 (Homo sapiens) (UniProt Q99828). Briefly: Primary qHTS for Identification of Calcium Integrin Binding Protein 1 (CIB1) Competitor (AID 1508620). Note: top concentration of the series differs between compounds. Particulars: CIB1-GST / FITC-alphaIIb peptide fluorescence polarization; series mostly up to 114 µM; activity change, negative = inhibition: at the top concentration. The gist of the method: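 Fluorescence polarization competition: GST-tagged CIB1 (1 uM final) preincubated with compound 15 min at room temperature, then FITC-labelled alphaIIb peptide (100 nM final) added. After 15 min at room temperature, polarization read at Ex 480/Em 540.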
A general note: In qHTS, concentration-response curves come from the screen itself.
In the case of `CC(=O)N1CCCc2cc(S(=O)(=O)Nc3ccc(C)c(C)c3)ccc21`, the “activity change, negative = inhibition” value is -0.907% (inactive).
Turning to `O=C(Nc1ncc(Cc2ccc(C(F)(F)F)cc2)s1)c1cccc(-c2ccccc2)c1`, the “activity change, negative = inhibition” value was -3.4% (inactive).
Still for that read-out and setting: to `C#CCOc1ccc(C(C)=O)cc1-c1nnc2n1N=C(c1ccc(OC)c(OC)c1)CS2` belongs 1.77% (inactive); to `C=CCNc1oc(-c2cccnc2)nc1C#N`, -0.52% (inactive).
On to `Cc1ccc(OCCn2c(CCNC(=O)c3ccncc3)nc3ccccc32)cc1`, for which the “activity change, negative = inhibition” value is 2.21% (inactive).
On to `CC(=O)N[C@@H](Cc1ccc(O)cc1)C(=O)N[C@H](C(=O)N[C@@H](C)C(=O)N[C@H](C#N)CC(=O)O)C(C)C`, for which the “activity change, negative = inhibition” value is 3.79% (inactive).
As for `Cn1ccc2cc(-c3ccc4ncnc(NCc5cccs5)c4c3)ccc21`, the “activity change, negative = inhibition” value is 6.55% (inactive).
Regarding `O=C(CN1C(=O)N/C(=C\c2cccn2-c2cccc(C(=O)O)c2)C1=O)Nc1cccc(F)c1`, the “activity change, negative = inhibition” value is -9% (inactive).
For `CN(C)CCCNC(=O)c1ccc(-c2cnc3c(O)ccc(C(=O)O)c3c2)cc1`, the “activity change, negative = inhibition” value is -5% (inactive).
Consider `O=S(=O)(c1cccc(F)c1)N1CCN(S(=O)(=O)c2ccc3c(c2)OCCO3)CC1`, for which the “activity change, negative = inhibition” value was -4.8% (inactive).
Take `O=C1CCc2cc(S(=O)(=O)Nc3ccc(Cl)c(Cl)c3)c(F)cc2N1`: the Potency entry was “inactive”.
As for `Cc1cc2c(s1)c1cnn(Cc3ccc(F)c(C)c3)c(=O)c1n2C`, the “activity change, negative = inhibition” value was 7.04% (inactive).
On the same count and under the same terms, to `Cc1cc(C)nc(NC(=S)N2CCN(c3cc(Cl)cc(C(F)(F)F)c3)CC2)c1` belongs -12.4% (inactive); to `N#Cc1ccc(-c2nc(NCc3ccc(-c4ccnc(C(F)(F)F)c4)cc3)c3ccccc3n2)cc1`, 13.5% (inactive).
`Cc1cc2c(s1)c1cnn(Cc3cccc(Br)c3)c(=O)c1n2C`: the “activity change, negative = inhibition” value is 9.57% (inactive).
As to `CCOC(=O)c1ccc(O)c2ncc(NCC3CCCN(CCc4ccccc4)C3)cc12` (centres undefined), the “activity change, negative = inhibition” value was -6.05% (inactive).
With `Oc1ccc(CNc2ccc(F)cc2Cl)c2cccnc12`, the “activity change, negative = inhibition” value was 18.8% (inactive).
Take `NC(=O)c1c(NC(=O)C2CCCO2)sc2c1CCCC2` (centres undefined): the “activity change, negative = inhibition” value was -5.74% (inactive).
With `Cc1cc(-c2ccccc2)n2ncc(C(=O)Nc3ccccc3Sc3ccccc3)c2n1`, the “activity change, negative = inhibition” value was -0.203% (inactive).
Consider `O=C(Nc1ccc(F)nc1)Nc1nnc(-c2ccncc2)s1`, for which the “activity change, negative = inhibition” value is -0.195% (inactive).
As for `COc1ccc(-c2csc(N3CCC(C(N)=O)CC3)n2)cc1`, the “activity change, negative = inhibition” value was -3.29% (inactive).
For `O=C(COC(=O)CNC(=O)c1ccccc1Cl)Nc1ccccc1Cl`, the “activity change, negative = inhibition” value is 1.09% (inactive).
Same read-out and setting: under `O=C(OCC#CCSc1nnc(-c2ccc3ccccc3c2)o1)c1cccs1` stands -1.07% (inactive).
Still for that read-out and setting: to `Cc1ccnc(NC(=S)N2CCN(c3ccc(Cl)c(Cl)c3)CC2)c1` belongs -8.7% (inactive); to `N#Cc1cccc(S(=O)(=O)N2CCN(S(=O)(=O)c3ccc4c(c3)OCCO4)CC2)c1`, -4.35% (inactive); to `COc1cncc(NC(=O)c2cccs2)c1`, -19.3% (inactive).
With `Cc1ccccc1NS(=O)(=O)c1ccc2c(c1)CCC(=O)N2`, the “activity change, negative = inhibition” value is -2.17% (inactive).
`O=C(Nc1cc(C(F)(F)F)ccc1Cl)C(O)Cc1ccccc1` (centres undefined): the “activity change, negative = inhibition” value is 0.177% (inactive).
Regarding `CCOC(=O)c1ccc(-n2cccc2/C=C2\NC(=O)NC2=O)cc1`, the “activity change, negative = inhibition” value is -0.411% (inactive).
Regarding `NC(=O)C1CCN(c2nc(-c3cccnc3)cs2)CC1`, the “activity change, negative = inhibition” value was -3.29% (inactive).
For the molecule `S=C(Nc1cc(Cl)ccn1)N1CCN(c2ccc(Cl)cc2Cl)CC1`, the “activity change, negative = inhibition” value is 1.39% (inactive).
Turning to `O=C1CCCC2=C1C(c1ccccc1Cl)N=C(c1ccccn1)N2` (centres undefined), the “activity change, negative = inhibition” value is -9.1% (inactive).
For `Cc1c(P(=S)(c2ccccc2)c2ccccc2)c2ccccc2n1C(=O)NCc1ccccc1`, the “activity change, negative = inhibition” value was 3.86% (inactive).
Take `COc1cc(NC(=O)C(OC(=O)CNC(=O)c2ccccc2)c2ccccc2)cc(OC)c1` (centres undefined): the “activity change, negative = inhibition” value is 1.37% (inactive).
`CC(=O)Nc1sc2c(c1-c1nc3ccccc3s1)CNCC2`: the “activity change, negative = inhibition” value is -21.3% (inactive).
For `O=C1CCc2cc(S(=O)(=O)Nc3cccc(F)c3)ccc2N1`, the “activity change, negative = inhibition” value is 0.47% (inactive).
The same measure, in the same setting: to `COc1cccc(Cn2ncc3c4sc(C)cc4n(C)c3c2=O)c1` belongs -1.53% (inactive).
With `O=C(CSc1nnc(-c2cccc([S+](=O)([O-])N3CCCC3)c2)n1-c1ccccc1)Nc1ccc(Br)cc1`, the “activity change, negative = inhibition” value is 13.7% (inactive).
On to `CC(C)(C)OC(=O)NCC(=O)NNC(=O)c1cc2ccccc2[nH]1`, for which the “activity change, negative = inhibition” value was -2.65% (inactive).
